Hits are enriched below; roughly 2.4% of the tested compounds scored in any of these assays.
C diff HTS = C. difficile growth inhibition | hit rate 0.25% among 86,000 | Clostridium difficile clinical isolate growth, OD600, 24 h; hits give low values | growth activity, negative = inhibition, % at 16 µg/mL (by protocol);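 active means mean growth activity at or below -80% and every replicate also at or below -80%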;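 further: 0% = DMSO wells and -100% = levofloxacin 16 µg/mL wells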
Pf Dd2 inh = inhibitors of Plasmodium falciparum Dd2 growth; activity change, % at 10 µM; P. falciparum Dd2 growth, SYBR Green, 72 h; hits give low values; hit rate 2.3% among 94,000; AID 1159554; in the data active means activity change below about -80%
* = called active by the depositor; ! = a repeat was not active.

Results for CN(C)C(=O)[C@H]1[C@H](CO)[C@H]2Cn3c(ccc(C4=CCCC4)c3=O)[C@@H]1N2CC1CC1 ?
C diff HTS: 1; Pf Dd2 inh: 18

How did C[C@H]1CCCCO[C@@H](CN(C)C(=O)Nc2ccc(F)cc2)[C@@H](C)CN([C@@H](C)CO)C(=O)c2cc(NC(=O)C3CCCCC3)ccc2O1 do in these assays?
C diff HTS: -2; Pf Dd2 inh: -63

Results for CC(C)(C)[S@](=O)N1Cc2cc(C(=O)N3CCOCC3)nc(-c3cccc(Br)c3)c2[C@@H]1CCO ?
C diff HTS: 5; Pf Dd2 inh: 1

What do the screens show for `COc1ccc2c3c(n(C)c2c1)[C@@H](CO)N(C(=O)Nc1ccc(F)cc1)CC31CN(Cc2cccnc2)C1`?
C diff HTS: -1; Pf Dd2 inh: -72

Results for CCCc1cn(CC[C@H]2CC[C@H](NS(=O)(=O)c3ccc(-c4ccccc4)cc3)[C@@H](CO)O2)nn1 ?
C diff HTS: 2; Pf Dd2 inh: -89*

Results for O=C(C[C@@H]1CC[C@@H]2[C@H](COC[C@H](O)CN2C(=O)Nc2ccc(Cl)c(Cl)c2)O1)NCc1ccc(F)cc1 ?
C diff HTS: -96*; Pf Dd2 inh: -1

Results for C[C@@H]1CN([C@H](C)CO)C(=O)c2cccc(NC(=O)CCCCCC(=O)Nc3ccccc3N)c2O[C@@H]1CN(C)C ?
C diff HTS: 1; Pf Dd2 inh: -42

How did COc1cccc(NC(=O)N(C)C[C@@H]2Oc3cc(C#Cc4ccc(F)cc4)ccc3S(=O)(=O)N([C@@H](C)CO)C[C@@H]2C)c1 do in these assays?
C diff HTS: 5; Pf Dd2 inh: -86*

What do the screens show for `OC[C@H]1CC[C@@H]2O[C@H](CCc3ccc(-c4ccc(F)cc4)cc3)[C@@H](n3cc(C4CC4)nn3)C[C@@H]2O1`?
C diff HTS: 4; Pf Dd2 inh: -47

What do the screens show for `COc1ccc(C#Cc2cnc3c(c2)C(=O)N([C@@H](C)CO)C[C@@H](C)[C@@H](CN(C)C)O3)cc1`?
C diff HTS: -7; Pf Dd2 inh: -58

Results for CO[C@@H]1CN(C)C(=O)c2ccc(NC(=O)Nc3cccc(Cl)c3)cc2OC[C@H](C)NC[C@@H]1C ?
Pf Dd2 inh: -26

Results for COc1ccc(S(=O)(=O)Nc2ccc3c(c2)CC(=O)N([C@H](C)CO)C[C@H](C)[C@@H](CN(C)S(=O)(=O)c2ccc(OC)cc2)O3)cc1 ?
C diff HTS: 8; Pf Dd2 inh: -49

How did N#Cc1cccc(-c2ccc(C3[C@@H]4CN(Cc5ccccc5)C[C@H]3N4)cc2)c1 (some centres not stated) do in these assays?
C diff HTS: 34; Pf Dd2 inh: -91*!

What do the screens show for `CO[C@H]1CN(C)C(=O)c2ccc(NC(=O)c3nc4ccccc4s3)cc2OC[C@@H](C)N(Cc2ccncc2)C[C@@H]1C`?
Pf Dd2 inh: -27

Results for COc1ccc2c3c(n(C)c2c1)[C@@H](CO)N(C(=O)c1ccc(F)cc1)CC31CCN(C(=O)c2ccc(F)cc2)CC1 ?
C diff HTS: 6; Pf Dd2 inh: -86*

What do the screens show for `C[C@H]1CN([C@@H](C)CO)C(=O)c2cc(NC(=O)Nc3ccc(C(F)(F)F)cc3)ccc2O[C@H]1CN(C)Cc1ccncc1`?
C diff HTS: 7; Pf Dd2 inh: 7

What do the screens show for `C[C@H](CO)N1C[C@H](C)[C@H](CN(C)Cc2ccc(Oc3ccccc3)cc2)Oc2ccc(NC(=O)Cc3cn(C)c4ccccc34)cc2CC1=O`?
C diff HTS: 9; Pf Dd2 inh: -83*

What do the screens show for `N#C[C@@H]1[C@@H](c2ccc(C#Cc3ccccc3F)cc2)[C@H](CO)N1C(=O)C1CCCCC1`?
C diff HTS: 3; Pf Dd2 inh: -69

How did CO[C@@H]1CN(C)C(=O)c2cc(NC(=O)c3ccc(-c4ccccc4)cc3)ccc2OC[C@@H](C)NC[C@@H]1C do in these assays?
Pf Dd2 inh: -97*

Results for Cc1ccccc1S(=O)(=O)N1[C@H](C#N)[C@H](c2ccc(C#CC3CCCC3)cc2)[C@H]1CO ?
C diff HTS: 26; Pf Dd2 inh: -59

How did O=C(Nc1cc(F)ccc1F)N1CCCCN2[C@@H](CO)[C@@H](c3ccc(C4=CCCCC4)cc3)[C@@H]2C1 do in these assays?
C diff HTS: -95*; Pf Dd2 inh: -70

How did Cc1cccc(-c2ccc([C@@H]3[C@@H](CO)N4CCCCN(CCC(F)(F)F)C[C@@H]34)cc2)c1 do in these assays?
C diff HTS: 24; Pf Dd2 inh: -22

What do the screens show for `COc1ccc2c3c([nH]c2c1)[C@@H](CO)N(Cc1nccs1)CC31CN(Cc2nccs2)C1`?
C diff HTS: 6; Pf Dd2 inh: -37

Results for C[C@H](CO)N1C[C@H](C)[C@H](CN(C)C(=O)C2CCC2)Oc2ncc(C#Cc3ccccc3F)cc2C1=O ?
C diff HTS: 4; Pf Dd2 inh: -20

How did CO[C@@H]1CN(C)C(=O)c2ccc(NC(=O)C3CC3)cc2OC[C@H](C)N(Cc2cc(F)ccc2F)C[C@H]1C do in these assays?
Pf Dd2 inh: -48

Results for N#Cc1ccc(-c2ccc3c(c2)[C@@H]2[C@@H](CCN2Cc2ccc4c(c2)OCO4)[C@@H](CO)N3)cc1 ?
C diff HTS: -102*; Pf Dd2 inh: -63
